# Data: the supplement of paper PMC12282887
# ± gives the standard deviation of the averaged measurements.
# Columns and labels:
# Test in all cases: promoter activity interaction Z-score (Lux/OD deviation from empty-vector control); higher = stronger promoter induction by the compound
# [1] = system: E. coli BW25113 acrABp lux reporter
# Procedure, shortened: (§1)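 E. coli BW25113 luxCDABE reporter strains grew at 37°C in 40 µl LB Lennox in 384-well plates, with OD600 and luminescence read every 30 min for 12 h. After integration over 0–8 h for wild type or 1–9 h for deletion strains, wells under 10% of the median growth value were removed. Each score is the Z-transformed residual of growth-normalised luminescence fitted against a control.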
# [2] = system: E. coli BW25113 marRABp lux reporter
# Procedure, shortened: as §1
# [3] = system: E. coli BW25113 micFp lux reporter
# Procedure, shortened: as §1
# [4] = system: E. coli BW25113 ompFp lux reporter
# Procedure, shortened: as §1
# [5] = system: E. coli BW25113 robp lux reporter
# Procedure, shortened: as §1
# [6] = system: E. coli BW25113 soxSp lux reporter
# Procedure, shortened: as §1
# [7] = system: E. coli BW25113 tolCp lux reporter
# Procedure, shortened: as §1
# [8] = 0.45 µg/ml, genetic background: wild type
# [9] = 0.45 µg/ml, genetic background: ΔmarA
# [10] = 0.45 µg/ml, genetic background: Δrob
# [11] = 0.45 µg/ml, genetic background: ΔsoxS
# [12] = 0.89 µg/ml, genetic background: wild type
# [13] = 0.89 µg/ml, genetic background: ΔmarA
# [14] = 0.89 µg/ml, genetic background: Δrob
# [15] = 0.89 µg/ml, genetic background: ΔsoxS
# [16] = 1.8 µg/ml, genetic background: wild type
# [17] = 1.8 µg/ml, genetic background: ΔmarA
# [18] = 1.8 µg/ml, genetic background: Δrob
# [19] = 1.8 µg/ml, genetic background: ΔsoxS
# [20] = 3.6 µg/ml, genetic background: wild type
# [21] = 3.6 µg/ml, genetic background: ΔmarA
# [22] = 3.6 µg/ml, genetic background: ΔsoxS
# [23] = 3.6 µg/ml, genetic background: Δrob
compound,measurement,setting,value
O=C1CN(/N=C/c2ccc([N+](=O)[O-])o2)C(=O)N1 [Nitrofurantoin],promoter activity interaction Z-score,[1]; [8],0.0114 ± 0.17
same,promoter activity interaction Z-score,[1]; [9],0.119 ± 1.2
same,promoter activity interaction Z-score,[1]; [10],0.336 ± 0.34
same,promoter activity interaction Z-score,[1]; [11],0.0185 ± 0.49
same,promoter activity interaction Z-score,[1]; [12],-0.124 ± 0.043
same,promoter activity interaction Z-score,[1]; [13],0.483 ± 1.2
same,promoter activity interaction Z-score,[1]; [14],0.267 ± 0.28
same,promoter activity interaction Z-score,[1]; [15],-0.258 ± 0.11
same,promoter activity interaction Z-score,[1]; [16],0.24 ± 0.28
same,promoter activity interaction Z-score,[1]; [17],-0.0961 ± 0.62
same,promoter activity interaction Z-score,[1]; [18],0.562 ± 0.54
same,promoter activity interaction Z-score,[1]; [19],0.221 ± 0.13
same,promoter activity interaction Z-score,[1]; [20],5.63 ± 1.8
same,promoter activity interaction Z-score,[1]; [21],1.31 ± 1.1
same,promoter activity interaction Z-score,[1]; [22],1.31
same,promoter activity interaction Z-score,[2]; [8],0.183 ± 0.32
same,promoter activity interaction Z-score,[2]; [9],0.105 ± 0.23
same,promoter activity interaction Z-score,[2]; [10],0.131 ± 0.13
same,promoter activity interaction Z-score,[2]; [11],0.198 ± 0.24
same,promoter activity interaction Z-score,[2]; [12],0.503 ± 0.047
same,promoter activity interaction Z-score,[2]; [13],0.249 ± 0.27
same,promoter activity interaction Z-score,[2]; [14],0.252 ± 0.052
same,promoter activity interaction Z-score,[2]; [15],0.0792 ± 0.11
same,promoter activity interaction Z-score,[2]; [16],1.04 ± 0.38
same,promoter activity interaction Z-score,[2]; [17],0.658 ± 0.16
same,promoter activity interaction Z-score,[2]; [18],1.16 ± 0.11
same,promoter activity interaction Z-score,[2]; [19],0.447 ± 0.016
same,promoter activity interaction Z-score,[2]; [20],7.36 ± 0.64
same,promoter activity interaction Z-score,[2]; [21],4.45 ± 1.7
same,promoter activity interaction Z-score,[2]; [23],12.8 ± 0.43
same,promoter activity interaction Z-score,[2]; [22],12.2
same,promoter activity interaction Z-score,[3]; [8],-0.201 ± 0.35
same,promoter activity interaction Z-score,[3]; [9],-0.0627 ± 0.036
same,promoter activity interaction Z-score,[3]; [10],-0.0214 ± 0.074
same,promoter activity interaction Z-score,[3]; [11],0.0613 ± 0.061
same,promoter activity interaction Z-score,[3]; [12],-0.0281 ± 0.071
same,promoter activity interaction Z-score,[3]; [13],0.0181 ± 0.016
same,promoter activity interaction Z-score,[3]; [14],0.0629 ± 0.06
same,promoter activity interaction Z-score,[3]; [15],-0.168 ± 0.14
same,promoter activity interaction Z-score,[3]; [16],-0.0112 ± 0.03
same,promoter activity interaction Z-score,[3]; [17],-0.163 ± 0.13
same,promoter activity interaction Z-score,[3]; [18],0.113 ± 0.19
same,promoter activity interaction Z-score,[3]; [19],0.261 ± 0.17
same,promoter activity interaction Z-score,[3]; [20],-0.0667 ± 0.48
same,promoter activity interaction Z-score,[3]; [21],-0.232 ± 0.11
same,promoter activity interaction Z-score,[3]; [23],1.15 ± 0.47
same,promoter activity interaction Z-score,[3]; [22],0.96
same,promoter activity interaction Z-score,[4]; [8],-0.15 ± 0.13
same,promoter activity interaction Z-score,[4]; [9],-0.453 ± 0.32
same,promoter activity interaction Z-score,[4]; [10],-0.0497 ± 0.041
same,promoter activity interaction Z-score,[4]; [11],0.0722 ± 0.049
same,promoter activity interaction Z-score,[4]; [12],-0.0847 ± 0.24
same,promoter activity interaction Z-score,[4]; [13],-0.089 ± 0.056
same,promoter activity interaction Z-score,[4]; [14],-0.35 ± 0.18
same,promoter activity interaction Z-score,[4]; [15],-0.556 ± 0.079
same,promoter activity interaction Z-score,[4]; [16],-0.226 ± 0.099
same,promoter activity interaction Z-score,[4]; [17],-0.21 ± 0.076
same,promoter activity interaction Z-score,[4]; [18],0.603 ± 0.17
same,promoter activity interaction Z-score,[4]; [19],0.0583 ± 0.32
same,promoter activity interaction Z-score,[4]; [20],-2.5
same,promoter activity interaction Z-score,[4]; [21],1.3 ± 0.68
same,promoter activity interaction Z-score,[4]; [23],3.89
same,promoter activity interaction Z-score,[4]; [22],-0.534
same,promoter activity interaction Z-score,[5]; [8],0.114 ± 0.034
same,promoter activity interaction Z-score,[5]; [9],0.455 ± 0.074
same,promoter activity interaction Z-score,[5]; [10],0.575 ± 0.24
same,promoter activity interaction Z-score,[5]; [11],0.737 ± 0.98
same,promoter activity interaction Z-score,[5]; [12],0.053 ± 0.093
same,promoter activity interaction Z-score,[5]; [13],1.12 ± 0.13
same,promoter activity interaction Z-score,[5]; [14],-0.308 ± 0.14
same,promoter activity interaction Z-score,[5]; [15],0.326 ± 0.87
same,promoter activity interaction Z-score,[5]; [16],-0.109 ± 0.28
same,promoter activity interaction Z-score,[5]; [17],-0.423 ± 0.23
same,promoter activity interaction Z-score,[5]; [18],-0.197 ± 0.6
same,promoter activity interaction Z-score,[5]; [19],0.0845 ± 0.42
same,promoter activity interaction Z-score,[5]; [20],-0.125 ± 0.22
same,promoter activity interaction Z-score,[5]; [21],-0.424 ± 0.58
same,promoter activity interaction Z-score,[5]; [22],0.453 ± 1.5
same,promoter activity interaction Z-score,[6]; [8],0.0106 ± 0.12
same,promoter activity interaction Z-score,[6]; [9],-0.137 ± 0.086
same,promoter activity interaction Z-score,[6]; [10],-0.0668 ± 0.14
same,promoter activity interaction Z-score,[6]; [11],0.0402 ± 0.15
same,promoter activity interaction Z-score,[6]; [12],0.102 ± 0.0085
same,promoter activity interaction Z-score,[6]; [13],0.0915 ± 0.093
same,promoter activity interaction Z-score,[6]; [14],0.0454 ± 0.22
same,promoter activity interaction Z-score,[6]; [15],0.0812 ± 0.0067
same,promoter activity interaction Z-score,[6]; [16],0.0189 ± 0.12
same,promoter activity interaction Z-score,[6]; [17],-0.113 ± 0.12
same,promoter activity interaction Z-score,[6]; [18],-0.00251 ± 0.13
same,promoter activity interaction Z-score,[6]; [19],0.294 ± 0.093
same,promoter activity interaction Z-score,[6]; [20],0.367 ± 0.26
same,promoter activity interaction Z-score,[6]; [21],0.0789 ± 0.17
same,promoter activity interaction Z-score,[6]; [23],-0.00598 ± 0.3
same,promoter activity interaction Z-score,[6]; [22],0.987 ± 0.11
same,promoter activity interaction Z-score,[7]; [8],-0.752 ± 0.08
same,promoter activity interaction Z-score,[7]; [9],-0.242 ± 1.3
same,promoter activity interaction Z-score,[7]; [10],-0.5 ± 0.78
same,promoter activity interaction Z-score,[7]; [11],-0.5485 ± 0.0052
same,promoter activity interaction Z-score,[7]; [12],0.445 ± 0.35
same,promoter activity interaction Z-score,[7]; [13],0.287 ± 1.1
same,promoter activity interaction Z-score,[7]; [14],-0.164 ± 0.15
same,promoter activity interaction Z-score,[7]; [15],-0.317 ± 0.33
same,promoter activity interaction Z-score,[7]; [16],-0.711 ± 0.13
same,promoter activity interaction Z-score,[7]; [17],-0.75 ± 0.79
same,promoter activity interaction Z-score,[7]; [18],0.238 ± 0.13
same,promoter activity interaction Z-score,[7]; [19],0.385 ± 1.6
same,promoter activity interaction Z-score,[7]; [20],1.24 ± 0.17
same,promoter activity interaction Z-score,[7]; [21],-1.22 ± 0.056
same,promoter activity interaction Z-score,[7]; [23],0.356 ± 0.69
same,promoter activity interaction Z-score,[7]; [22],0.0431 ± 0.49
